L3MBTL1 block = inhibitors of human L3MBTL1 | Potency, µM (highest dose often 57.1 µM), for inactives: top-dose activity, negative = inhibition, hits mostly inhibitors | 0.66% of 230,000 active | Q9Y468 | AlphaScreen L3MBTL1–H3K9me1 peptide binding | AID 485360; note: % is set by controls: 0 for no effect and ±100 for the full control effect; nearly all actives have a fitted effect of over 60% in size
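First, the protein-peptide complex forms for 30 min at room temperature (L3MBTL1 50 nM, biotinylated H3K9me1 peptide 75 nM). Next, compounds are pin-transferred and incubated 30 min. Finally, AlphaScreen beads are added and read after 30 min.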
Sfp inh = inhibitors of Bacillus subtilis Sfp phosphopantetheinyl transferase | Biochemical Sfp PPTase activity, qHTS | 3.5% of 310,000 active | AID 1490 | Potency, µM, inactives show largest response in the series, negative = inhibition, usual class: inhibitors;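 note: the enzyme is Sfp with the accession as filed and its product quenches rhodamine fluorescence; 0% = enzyme reaction without inhibitor and -100% = no enzyme wells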
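Sfp 15 nM + cpd, 15 min RT; start w/ rhodamine-CoA 5 uM, BHQ-2-YbbR 12.5 uM (final); 50 mM Hepes pH 7.6, 10 mM MgCl2, 0.01% NP-40, 0.01% BSA; read 525/598 nm at 0 and 30 min.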
HP1b binding inh = HP1-beta chromodomain-methylated histone interaction inhibition. 0.56% of 390,000 active. AlphaScreen HP1-beta / biotin-H3K9me3 peptide binding. Potency, µM (series often up to 114 µM), for the others: top-dose activity change, negative = inhibition, most hits filed as inhibitors. P83916; note: nearly all actives have a fitted effect of over 70% in size
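Compound inhibition of the preformed complex between 50 nM HP1-beta and 50 nM biotinylated H3K9me3 peptide was read by AlphaScreen. Buffer was PBS pH 7.4 with 0.01% Tween-20. Incubations ran 30 min at room temperature, with 10 ug/mL donor/acceptor beads.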
JMJD2A Tudor = blocks the human JMJD2A Tudor domain; AlphaScreen JMJD2A-Tudor / H3K4me3 peptide binding; Potency, µM (doses to about 114 µM), for inactives: at the top dose activity change, negative = inhibition, actives largely listed as inhibitors; 4.4% of 390,000 active; note: % is set by controls: 0 for no effect and ±100 for the full control effect; nearly all actives have a fitted effect of over 50% in size
Target sequence (O75164 whole entry, looked up, the tested form may be a part): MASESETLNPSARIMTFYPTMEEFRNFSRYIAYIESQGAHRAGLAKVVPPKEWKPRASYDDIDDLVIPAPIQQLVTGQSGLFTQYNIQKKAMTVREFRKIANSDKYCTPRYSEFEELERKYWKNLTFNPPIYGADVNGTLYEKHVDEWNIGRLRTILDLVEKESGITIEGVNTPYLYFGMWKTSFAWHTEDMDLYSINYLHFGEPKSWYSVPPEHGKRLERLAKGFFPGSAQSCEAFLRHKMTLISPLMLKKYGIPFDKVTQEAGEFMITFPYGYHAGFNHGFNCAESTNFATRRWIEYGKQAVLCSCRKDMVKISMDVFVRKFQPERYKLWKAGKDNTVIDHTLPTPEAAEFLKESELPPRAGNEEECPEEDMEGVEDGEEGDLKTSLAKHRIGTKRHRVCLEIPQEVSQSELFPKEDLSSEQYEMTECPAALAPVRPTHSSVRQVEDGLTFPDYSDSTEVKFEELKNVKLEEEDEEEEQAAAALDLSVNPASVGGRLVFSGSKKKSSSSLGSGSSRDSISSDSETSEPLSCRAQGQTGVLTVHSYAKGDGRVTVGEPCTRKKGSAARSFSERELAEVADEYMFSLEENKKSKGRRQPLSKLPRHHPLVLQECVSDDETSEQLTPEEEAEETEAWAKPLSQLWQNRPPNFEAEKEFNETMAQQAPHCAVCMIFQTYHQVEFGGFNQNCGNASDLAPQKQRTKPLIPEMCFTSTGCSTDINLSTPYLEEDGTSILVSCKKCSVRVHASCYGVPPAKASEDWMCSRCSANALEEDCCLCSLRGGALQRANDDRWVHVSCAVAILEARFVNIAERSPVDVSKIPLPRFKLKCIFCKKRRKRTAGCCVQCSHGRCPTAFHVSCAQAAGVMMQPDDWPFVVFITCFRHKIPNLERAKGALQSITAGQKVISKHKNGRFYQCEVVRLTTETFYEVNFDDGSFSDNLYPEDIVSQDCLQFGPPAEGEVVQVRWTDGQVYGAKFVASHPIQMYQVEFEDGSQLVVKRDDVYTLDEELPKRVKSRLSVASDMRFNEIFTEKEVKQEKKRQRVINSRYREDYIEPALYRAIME
G9a block = blocks human histone lysine methyltransferase G9a; G9a H3K9 monomethylation, AlphaScreen, 2 h; Potency, µM (top dose mostly 102 µM), for the others: at the highest dose activity, negative = inhibition, most hits filed as inhibitors; 8.8% of 350,000 active; AID 504332; note: % is set by controls: 0 for no effect and ±100 for the full control effect; nearly all actives have a fitted effect of over 75% in size
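Compounds were preincubated with 20 nM G9a for 15 min, after which biotinylated H3K9 peptide (500 nM) and SAM (20 uM) started a 2 h room-temperature reaction. Monomethylated product was quantified by antibody-based AlphaScreen chemiluminescence.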
BAZ2B inh = blocks human BAZ2B. Potency, µM (series often up to 114 µM), for the others: at the highest dose activity change, negative = inhibition, actives largely listed as inhibitors. Q9UIF8. AID 504333. AlphaScreen BAZ2B-H3K14Ac peptide displacement. 4.4% of 360,000 active; note: % is set by controls: 0 for no effect and ±100 for the full control effect; nearly all actives have a fitted effect of over 60% in size
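Complex of BAZ2B and biotin-H3K14Ac (50 nM apiece) forms over 30 min at RT, then faces library compounds up to 110 uM for another 30 min; AlphaScreen beads added, 20 min dark incubation, luminescence read.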
* hit, by the source's call; ? = inconclusive; nt = not tested or not shown; [ ] = another dose, or the depositor's remark. Only some compounds are listed: those with a hit (about 12% of all), similar ones and a draw of the others. Calls come from the whole dose curve; as a rule, active = well fitted curve in the direction sought with a large enough effect; inconclusive = small, poorly fitted or top-dose-only effect, or another doubt; inactive = no such curve, though single readings can be large; an effect the other way counts as inactive or inconclusive. Potency is the fitted concentration of half-maximal effect.

SMILES | L3MBTL1 block | Sfp inh | HP1b binding inh | JMJD2A Tudor | G9a block | BAZ2B inh
COc1ccc(NC(=O)Cn2nnc(C(=O)NCc3ccc4c(c3)OCO4)c2N)cc1 | 4.5% | 7.2% | 11.3% | -10.8% | -4.1% | -1.9%
C/C(=N\N=C(/N)SC1CC(=O)N(c2ccccc2)C1=O)c1cccs1 (configuration not stated) | -5.6% | 11.3% | -3.2% | ? | -31.1%[59 µM] | -4.6%
O=c1oc2c3c(ccc2c2ccccc12)OCN(Cc1ccccc1Cl)C3 | nt | nt | 38.9% | -35.1% | 1.26µM* | ?
CC(=O)N1CCc2c(sc(NC(=O)c3ccc([N+](=O)[O-])o3)c2C#N)C1 | -20.3% | 10µM* | ? | ? | 2.82µM* | 56.2µM*
N#Cc1cc2ccccc2nc1SCC(=O)NC1CC1 | nt | -1.4% | 36.4% | -2.1% | 50.1µM* | -19.2%
CC1C/C(=C/c2ccco2)C(=O)/C(=C/c2ccco2)C1 (configuration not stated) | 3.16µM* | ? | nt | nt | 12.6µM* | 35.5µM*
COc1cc(/C=C2\SC(=O)NC2=O)ccc1OCC(=O)N1CCOCC1 | 0.0% | nt | 12.7% | -15.1% | nt | nt
Cc1ccc(-c2cn(-c3ccccc3)c(SCC(N)=O)n2)cc1C | -4.7% | -18.3% | -22.1% | ? | ? | 50.1µM*
COc1ccc(-c2cc(C(=O)Nc3cccc(O)c3)on2)cc1OC | nt | nt | -8.6% | ? | 14.1µM* | ?
N#C/C(=C/c1ccc(N2CCCC2)c([N+](=O)[O-])c1)c1nc2ccccc2[nH]1 | -7.0% | -10.4% | 7.8% | -11.6% | 11.3%[2.33 µM] | -4.6%
CCCCN1C(=O)/C(=c2\sc3nc(=O)c(-c4ccccc4)nn3c2=O)c2ccccc21 | -3.0% | 15.8µM* | ? | ? | ? | ?
N#Cc1c(C(F)(F)F)cc(-c2cccs2)nc1SCc1ccc(Cl)nc1 | 13.0% | 22.4µM* | 34.0% | 4.5% | 9.4%[0.0925 µM] | 2.5%
CCOCCCNC(=S)N1CCCN(c2nc3cc(C)c(C)cc3cc2C#N)CC1 | 40.7% | ? | 110.1% | 43.0% | 50.9% | 16.2%
O=C(CN1CCC(Cc2ccccc2)CC1)N1CCc2ccccc2C1 | -3.7% | -25.3% | ? | ? | 22.4µM* | 50.1µM*
COc1cccc(Nc2sc(C(=O)c3ccc(Cl)cc3)c(N)c2C(=O)NCCc2ccc(OC)c(OC)c2)c1 | nt | nt | -15.9% | ? | 10µM* | ?
COc1cccc(NC2c3ccccc3C(=O)N2Cc2ccco2)c1 (configuration not stated) | nt | ? | 9.3% | ? | 50.1µM* | -36.0%
CCOC(=O)c1[nH]c(C)c(C(=O)/C=C/c2ccc(C(=O)O)cc2)c1C | nt | 28.9% | 16.6% | -10.6% | -15.5% | -17.0%
COc1cc(NC(=O)CNC(c2ccccc2)c2ccccc2)cc(OC)c1OC | nt | 11.6% | 7.3% | -16.7% | 18.5% | -11.9%
O=C(COC(=O)c1c2c(nc3ccccc13)/C(=C/c1ccco1)CC2)NC1CCCC1 | 4.47µM* | 50.1µM* | ? | ? | 3.55µM* | 10µM*
CN1CCN(CCNC(=O)Nc2ccccc2C(F)(F)F)CC1 | 0.6% | 19.6% | 28.2% | -3.4% | -40.6% | 7.2%
C=CCn1c(SCC(N)=O)nc2scc(-c3ccc(C)o3)c2c1=O | -5.3% | 22.4µM* | 41.8% | -15.5% | ? | -4.2%
C/C(=N/NS(=O)(=O)c1ccccc1)c1c[nH]c2ccccc12 | nt | -9.3% | 43.1% | -17.2% | 22.4µM* | -25.9%
O=C(CN1CCN(S(=O)(=O)c2ccc(C(F)(F)F)cc2)CC1)N1CCNC1=O | -0.2% | nt | 40.5% | 3.8% | 8.9%[12.7 µM] | -4.1%
COc1ccc(C2CC(c3ccccc3)Oc3cc(OC)ccc32)cc1 (configuration not stated) | nt | ? | ? | 39.8µM* | nt | nt
Cc1ccc(Nc2nnc(SCC(=O)NCCN3C(=O)CSC3=O)s2)cc1C | -10.1% | 0.1% | 22.6% | -7.7% | 28.2µM* | 3.6%
NC(=O)c1ccc[n+]([C@@H]2OC(COP(=O)([O-])OP(=O)(O)OCC3OC(n4cnc5c(N)ncnc54)C(O)C3O)C(O)C2O)c1 (some centres not stated) | nt | 5.7% | nt | nt | -40.1%[2.33 µM] | nt
COc1cc2c(cc1OC)CN(C(=O)c1cccc(S(=O)(=O)N3CCc4ccccc43)c1)CC2 | -16.3% | nt | -12.9% | ? | -3.9%[12.7 µM] | -33.3%
